From PubChem
NS1 inh: qHTS Assay for Inhibitors of Influenza NS1 Protein Function. 270,000 compounds, 0.4% hits. Potency, µM (highest dose often 46.1 µM), for the others: at the highest dose activity, positive = more growth; calls by dose curve; further: potency means the concentration at half of the fitted maximal effect; actives are rising curves; nearly all actives have a fitted effect of over 50% in size
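In this qHTS, NS1 from influenza A is expressed in budding yeast, where it slows growth. Cells are switched from glucose to 2% galactose medium (pH 6.0, -URA), treated with compound, and growth recovery is read at OD600.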
Pf growth 48h: Primary qHTS for delayed death inhibitors of the malarial parasite plastid, 48 hour incubation; Potency, µM (doses to about 28.7 µM), for the others: top-dose activity change, negative = inhibition, usual class: inhibitors; P. falciparum luciferase growth in erythrocytes, 48 h; 310,000 compounds, 5.9% hits; further: potency means the concentration at half of the fitted maximal effect; on the % scale 0 is the no-effect control and ±100 the full control effect
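Erythrocytes infected with P. falciparum carrying an integrated firefly luciferase reporter (2% hematocrit, 0.1% parasitemia final) were exposed to compounds in RPMI 1640 with 0.5% Albumax at 37 C, 5% CO2. Growth inhibition was scored as reduced luminescence.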
Cycloheximide cs: Cycloheximide Counterscreen for Small Molecule Inhibitors of Shiga Toxin; cell reporter, cycloheximide protein synthesis inhibition counterscreen; max response, %; 300,000 compounds, 12% hits; AID 2314, 2010; in the data active means max response mostly above about 13%, no sharp cut-off; inactive means mostly below about 14%; further: read at 38.3 µM for the half of the compounds with a filed dose; 0% is about no effect
Pf growth 96h: Primary qHTS for delayed death inhibitors of the malarial parasite plastid, 96 hour incubation; P. falciparum luciferase reporter growth, 96 h; Potency, µM (doses to about 28.7 µM), inactives show top-dose activity change, negative = inhibition, most hits filed as inhibitors; 320,000 compounds, 6.9% hits; further: potency means the concentration at half of the fitted maximal effect; on the % scale 0 is the no-effect control and ±100 the full control effect
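P. falciparum expressing integrated firefly luciferase, in erythrocytes at 2% hematocrit, 0.05% parasitemia, incubated with compounds 96 h at 37 C, 5% CO2. Growth inhibition read as loss of luminescence; two-generation exposure targets delayed-death apicoplast inhibitors.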
SARS PLpro yeast: qHTS of Yeast-based Assay for SARS-CoV PLP; S. cerevisiae expressing SARS-CoV PLpro, growth rescue; Potency, µM (doses to about 32.9 µM), without a hit: top-dose activity, positive = growth rescue, actives largely listed as activators; 330,000 compounds, 0.19% hits; calls by dose curve; further: potency means the concentration at half of the fitted maximal effect; 0% is about no effect; nearly all actives have a fitted effect of over 55% in size
Shiga toxin inh: A qHTS for Small Molecule Inhibitors of Shiga Toxin. Vero cells, Shiga toxin protein synthesis inhibition reporter. inhibition, % at 38.7 µM. 290,000 compounds, 9.2% hits; in the data active means inhibition mostly above about 28%, no sharp cut-off; inactive means mostly below about 43%; further: 0% is about no effect
An asterisk follows results filed as active; u = inconclusive; x = no result shown. A selection: hits, their analogues and other compounds. The true share with any hit is near 21%. Unless noted, the call rests on the fitted dose curve; in most records, active means well fitted inhibition curve with a large enough effect; inconclusive means small, poorly fitted or top-dose-only effect, or another doubt; inactive means no such curve, though single readings can be large or run the other way.

SMILES	NS1 inh	Pf growth 48h	Cycloheximide cs	Pf growth 96h	SARS PLpro yeast	Shiga toxin inh
COc1ccc(Cl)cc1C(=O)NNC(=O)c1cccc([N+](=O)[O-])c1	3%	27%	-4	48%	0%	19
CCN(CC)C(=O)C1=C(C)NC(=S)NC1c1ccc(C)s1 (stereo unspecified)	x	19%	-2	38%	0%	9
Fc1ccc(C2c3cccn3CCN2C(=S)Nc2cccc(Br)c2)cc1 (stereo unspecified)	x	12µM*	16	u	-10%	-14
COc1ccc(C2N(c3cc(Cl)ccc3OC)C(=O)C3CCCN32)cc1OC (stereo unspecified)	u	x	-6	u	12%	-12
CC1=CCC(C(=O)O)C(C(=O)NC2CCCCC2)C1 (stereo unspecified)	-2%	11%	-2	-18%	-3%	-5
Oc1c(C(c2cccs2)N2CCN(c3ccccc3)CC2)ccc2cccnc12 (stereo unspecified)	-106%	u	2	u	x	30
CN(C)C(=O)CSc1nc2ccccc2c(=O)[nH]1	-4%	5%	3	u	4%	-2
CS(=O)(=O)N(CC(=O)N1CCCCCC1)Cc1ccc(Cl)cc1	-9%	14%	-8	x	0%	-3
Cc1cc(S(=O)(=O)NC2CC(C)(C)NC(C)(C)C2)c(Cl)cc1Cl	-7%	u	-2	68%	4%	x
O=C(O)c1cccc(-c2ccc3c(c2)OCO3)c1	-66%	7%	10	3.7µM*	-3%	3
CC(SCc1ccccc1)C(=O)Nc1ccc2c(c1)OCO2 (stereo unspecified)	-9%	x	37*	5%	1%	44
CCOC(=O)c1c(S(=O)(=O)NCCCc2ccco2)c(C)n(C)c1C	7%	-12%	-3	19%	-4%	-7
Cc1cc(C)cc(NC(=O)CSc2nc3ccccc3nc2N2CCCCC2)c1	12%	u	-4	9.3µM*	3%	17
N=c1sccn1CC(=O)Nc1cccc(S(=O)(=O)N2CCCCCC2)c1	x	-15%	-1	u	0%	-2
CCCNC(=O)c1ccccc1NC(=O)c1ccccc1SC	-7%	-17%	6	37%	-1%	11
CC(C)Oc1cccc(C(=O)NC(=S)Nc2ccccc2)c1	-5%	266%	94*	86%	-33%	120*
N#Cc1ccccc1Sc1ccccc1N	-11%	-1%	-2	1%	-8%	-19
O=C(c1cc(COc2ccc(F)cc2Cl)on1)N1CC[C@@H]2CCCC[C@H]2C1	-1%	8%	15	82%	u	-2
CC(Cl)C(=O)c1ccc2c(c1)CCN2C(=O)C1CC1 (stereo unspecified)	x	-25%	21*	u	-3%	44
Cc1cc(-c2ccccc2)nc(=O)[nH]1	-19%	20%	-2	6.6µM*	3%	-5
COc1ccc(-c2nnc(SCCc3ccccc3)n2N)cc1	-19%	23%	16	x	-3%	24*
Cc1nnc(SCC(=O)NC2CC2)s1	13%	-1%	-6	13µM*	1%	-5
CCOc1ccc(C(C)=O)cc1CN1C(=O)NC2(CCCCCCC2)C1=O	-7%	12µM*	-1	u	0%	-17
O=C(CSc1nnc(NC(=O)C2CC(=O)N(c3ccccc3)C2)s1)NC1CCCC1 (stereo unspecified)	-4%	4%	-5	0%	-5%	-11
[N-]=[N+]=CC(=O)CC[C@H](N)C(=O)O	-1%	x	x	x	x	x
O=C(NCC(c1ccc(F)cc1)N1CCOCC1)c1nn(-c2ccccc2)c(=O)c2ccccc12 (stereo unspecified)	x	9.3µM*	x	u	-1%	x
O=C(N=Nc1c(O)[nH]c2ccccc12)c1ccc2c(c1)OCO2	x	452%	27*	44%	-5%	33
COc1ccc(C2CC(C(F)(F)F)n3nc(C(=O)Nc4c(C)n(C)n(-c5ccccc5)c4=O)c(Cl)c3N2)cc1 (stereo unspecified)	-17%	-25%	-4	-22%	11%	-8
OC1(c2ccccc2)CCNC2CCCCC21 (stereo unspecified)	-11%	30%	-3	10µM*	0%	-6
